Where “and” joins values, the source holds several entries; their conditions need not be identical. Equal entries are not always repeated. About 83,000 compounds went through this panel and 20% of them were active in at least one assay; those are over-represented in the sample as a whole.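 Single-concentration screen, 48 h exposure, 96-well plates. Endpoint: percent growth. Below 10 = active.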 Calls of active or inactive are those of the source. Where a SMILES comes first, the peptide text is derived from it.

The record followed here is PubChem BioAssay (NCI).

The first assay concerns SW-620 colon. The assay is described as follows: NCI-60 one-dose screen, 48 h (100 = growth as untreated, 0 = no growth, -100 = all killed). To be noted: 10 µM unless noted.
Consider `NC(Cc1c[nH]c2ccccc12)C(=O)O` (stereo not given), for which the growth was 111% (inactive) and 95.9% (inactive).

For the molecule `CC(=O)Nc1ccc(S(N)(=O)=O)cc1`, the growth is 96.7% (inactive) and 104% (inactive).

In the case of `COc1ccc(Nc2ccc3ccccc3c2)cc1`, the growth is 72.1% (inactive).

As to `CC1CCC(C(C)C)C(NNC(N)=O)C1` (stereo not given), the growth is 98% (inactive).

For `Cc1cc(-c2ccc(N=Nc3ccc4c(S(=O)(=O)O)cc(S(=O)(=O)O)c(N)c4c3O)c(C)c2)ccc1N=Nc1ccc2c(S(=O)(=O)O)cc(S(=O)(=O)O)c(N)c2c1O`, the growth is 110% (inactive).

Regarding `CCCCCCCCCCCCCCCc1ccc(N)c(OC2OC(CO)C(O)C(O)C2O)c1` (stereo not given), the growth is 98.2% (inactive).

For the molecule `CCOC(=O)c1c(C)cc(=O)oc1C`, the growth is 110% (inactive).

As for `Cc1cc2ccccc2cn1`, the growth is 104% (inactive) and 116% (inactive).

Consider `O=C(CO)C(O)C(O)C(O)C(O)CO` (stereo not given), for which the growth was 105% (inactive) and 100% (inactive).

For `COc1ccc(C(=O)CC(c2ccccc2)C(C#N)c2ccccc2)cc1` (stereo not given), the growth was 91.1% (inactive).

`Fc1ccc([I+]c2ccc(F)cc2)cc1`: the growth was 55.9% (inactive).

Turning to `CN(C)c1ccc(/C=C\C(=O)c2ccccc2)cc1`, the growth was 64.2% (inactive) and 61.3% (inactive) and 66.4% (inactive).

As for `O=[N+]([O-])c1cccc(SSc2cccc([N+](=O)[O-])c2)c1`, the growth is 109% (inactive).

For the molecule `O=C(O)/C=C\C(=O)Nc1cccc2ccccc12`, the growth is 99.5% (inactive) and 106% (inactive).

With `CCc1cc(C)cc(O)c1`, the growth was 107% (inactive).

`Brc1ccc(SSc2ccc(Br)cc2)cc1`: the growth was 84.2% (inactive).

As for `ClCCOCCOc1ccc(C2CCCCC2)cc1`, the growth was 110% (inactive).

With `CN(C)CC1CCCCCC(CN(C)C)C1=O` (stereo not given), the growth is -64.3% (active).

`NN1CCOC(c2ccccc2)C1` (stereo not given): the growth was 98% (inactive).

With `NC(Cc1ccccc1)C(=O)NC(Cc1ccccc1)C(=O)O` (stereo not drawn) (H-Phe-Phe-OH; configuration not given here), the growth is 102% (inactive) and 108% (inactive).

As for `c1ccc(CNCCNCc2ccccc2)cc1`, the growth is 107% (inactive).

Turning to `CC1=C/C(O)CC(=O)Cc2nc(co2)C(=O)N2CCC=C2C(=O)OC(C(C)C)C(C)/C=C\C(=O)NC/C=C\1` (stereo not given), the growth is 59.9% (inactive).

With `O=C1CSC2=NCCN12`, the growth is 92% (inactive) and 93.4% (inactive).

With `Cn1cnc([N+](=O)[O-])c1Sc1ncn[nH]1`, the growth was 106% (inactive).

For the molecule `NC1CCC(C(=O)O)CC1` (stereo not given), the growth was 93.7% (inactive) and 100% (inactive).

`CC[C@H](CC[C@@H](C)[C@H]1CC[C@H]2[C@@H]3CC=C4C[C@@H](O)CC[C@]4(C)[C@H]3CC[C@]12C)C(C)C`: the growth is 110% (inactive) and 104% (inactive).

Regarding `c1ccc2c(c1)OC1OC2Oc2ccccc21`, the growth was 96.9% (inactive).

For `CCCCOc1ccc(Nc2cc(Cl)ccc2C(=O)O)cn1`, the growth is 103% (inactive) and 101% (inactive).

Turning to `CC(C)(O)C(=O)O`, the growth is 110% (inactive).

As for `c1ccc(-c2nc3ccccc3s2)cc1`, the growth is 93.6% (inactive).

Take `CC(=O)OCC1OC(OC(C)=O)C(OC(C)=O)C(OC(C)=O)C1OC(C)=O` (stereo not given): the growth was 102% (inactive) and 105% (inactive).

Regarding `CCN(CCNS(C)(=O)=O)c1ccc(N)c(C)c1`, the growth is 21.6% (inactive) and -27.2% (active).

`OC1COC(OCc2ccccc2)C(O)C1O` (stereo not given): the growth was 109% (inactive).

Regarding `NC(=O)NCCCC(N)C(=O)O` (stereo not given), the growth is 107% (inactive).

Turning to `CC(C)C(C)(C)c1ccc(O)cc1`, the growth was 101% (inactive).

For `Cl`, the growth was 100% (inactive).

On to `N#CC(C#N)N=Nc1cc(Cl)ccc1Cl`, for which the growth was 104% (inactive).

A further assay concerns MCF7 breast. The assay is described as above. To be noted: 10 µM unless noted.
Take `NC(Cc1c[nH]c2ccccc12)C(=O)O` (stereo not given): the growth is 105% (inactive) and 98.5% (inactive).

With `CC(=O)Nc1ccc(S(N)(=O)=O)cc1`, the growth was 91.8% (inactive) and 93.3% (inactive).

With `COc1ccc(Nc2ccc3ccccc3c2)cc1`, the growth was 58.1% (inactive).

Take `CC1CCC(C(C)C)C(NNC(N)=O)C1` (stereo not given): the growth was 100% (inactive).

As for `Cc1cc(-c2ccc(N=Nc3ccc4c(S(=O)(=O)O)cc(S(=O)(=O)O)c(N)c4c3O)c(C)c2)ccc1N=Nc1ccc2c(S(=O)(=O)O)cc(S(=O)(=O)O)c(N)c2c1O`, the growth is 103% (inactive).

For the molecule `CCCCCCCCCCCCCCCc1ccc(N)c(OC2OC(CO)C(O)C(O)C2O)c1` (stereo not given), the growth is 93.7% (inactive).

Consider `CCOC(=O)c1c(C)cc(=O)oc1C`, for which the growth is 97.1% (inactive).

`Cc1cc2ccccc2cn1`: the growth is 98.5% (inactive) and 101% (inactive).

With `O=C(CO)C(O)C(O)C(O)C(O)CO` (stereo not given), the growth is 101% (inactive) and 102% (inactive).

Consider `COc1ccc(C(=O)CC(c2ccccc2)C(C#N)c2ccccc2)cc1` (stereo not given), for which the growth was 93.4% (inactive).

Turning to `Fc1ccc([I+]c2ccc(F)cc2)cc1`, the growth was 48.2% (inactive).

`CN(C)c1ccc(/C=C\C(=O)c2ccccc2)cc1`: the growth is 50.2% (inactive) and 39.2% (inactive) and 45% (inactive).

For `O=[N+]([O-])c1cccc(SSc2cccc([N+](=O)[O-])c2)c1`, the growth is 93.7% (inactive).

As for `O=C(O)/C=C\C(=O)Nc1cccc2ccccc12`, the growth is 97.3% (inactive) and 101% (inactive).

As to `CCc1cc(C)cc(O)c1`, the growth is 98.3% (inactive).

Consider `Brc1ccc(SSc2ccc(Br)cc2)cc1`, for which the growth is 59.7% (inactive).

For `ClCCOCCOc1ccc(C2CCCCC2)cc1`, the growth was 102% (inactive).

Consider `CN(C)CC1CCCCCC(CN(C)C)C1=O` (stereo not given), for which the growth is 24.7% (inactive).

`NN1CCOC(c2ccccc2)C1` (stereo not given): the growth was 91.8% (inactive).

Take `NC(Cc1ccccc1)C(=O)NC(Cc1ccccc1)C(=O)O` (stereo not drawn) (H-Phe-Phe-OH; configuration not given here): the growth was 98.9% (inactive) and 94.3% (inactive).

For `c1ccc(CNCCNCc2ccccc2)cc1`, the growth was 93.4% (inactive).

`CC1=C/C(O)CC(=O)Cc2nc(co2)C(=O)N2CCC=C2C(=O)OC(C(C)C)C(C)/C=C\C(=O)NC/C=C\1` (stereo not given): the growth is 71.8% (inactive).

For the molecule `O=C1CSC2=NCCN12`, the growth was 92.7% (inactive) and 81.6% (inactive).

Take `Cn1cnc([N+](=O)[O-])c1Sc1ncn[nH]1`: the growth is 102% (inactive).

For `Nc1ncnc2c1ncn2C1OC(COP(=O)(O)O)C(O)C1O` (stereo not given), the growth was 101% (inactive).

Turning to `NC1CCC(C(=O)O)CC1` (stereo not given), the growth is 96% (inactive) and 95.2% (inactive).

Consider `CC[C@H](CC[C@@H](C)[C@H]1CC[C@H]2[C@@H]3CC=C4C[C@@H](O)CC[C@]4(C)[C@H]3CC[C@]12C)C(C)C`, for which the growth was 107% (inactive) and 89.8% (inactive).

As for `c1ccc2c(c1)OC1OC2Oc2ccccc21`, the growth is 107% (inactive).

Take `CCCCOc1ccc(Nc2cc(Cl)ccc2C(=O)O)cn1`: the growth was 99.5% (inactive) and 107% (inactive).

As to `CC(C)(O)C(=O)O`, the growth is 93.8% (inactive).

For the molecule `c1ccc(-c2nc3ccccc3s2)cc1`, the growth was 80.3% (inactive).

For the molecule `CC(=O)OCC1OC(OC(C)=O)C(OC(C)=O)C(OC(C)=O)C1OC(C)=O` (stereo not given), the growth is 99.8% (inactive) and 91.9% (inactive).

Consider `CCN(CCNS(C)(=O)=O)c1ccc(N)c(C)c1`, for which the growth was 20.6% (inactive) and 72.8% (inactive).

For the molecule `OC1COC(OCc2ccccc2)C(O)C1O` (stereo not given), the growth was 96% (inactive).

Turning to `NC(=O)NCCCC(N)C(=O)O` (stereo not given), the growth was 101% (inactive).

In the case of `CC(C)C(C)(C)c1ccc(O)cc1`, the growth was 109% (inactive).

For `Cl`, the growth was 109% (inactive).

As to `N#CC(C#N)N=Nc1cc(Cl)ccc1Cl`, the growth is 93.7% (inactive).
